Rows were chosen to be rich in hits. Some 4.1% of all compounds tested hit in one or more screens of this group.
Shn3 3UTR inh: reduction of Shn3 3'UTR firefly luciferase signal, primary screen, Schnurri-3 inhibitor project, cell-based, Clone20 osteoblasts, set 2. Clone20 osteoblast Shn3 3'UTR firefly luciferase, 24 h. inhibition, % at 12.5 µM. 360,000 compounds, 0.52% hits;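 active = mean inhibition of at least 75% with every replicate also reaching 75%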;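 note: 0% = median of neutral control wells and 100% = pilot-screen positive control compound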
TROY signal inh: inhibitors of TROY-driven NF-kB signaling, primary screen, Q293 LMP1-TROYcd cells, NF-kB luciferase, uHTS. Q293 LMP1-TROYcd NF-kB luciferase reporter, 4 h. inhibition, % at 10 µM. 360,000 compounds, 0.98% hits;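 active = compounds whose plate-normalised and pattern-corrected inhibition of the luciferase reporter signal at the single screening dose is 50% or more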
Peg3 prom inh: Peg3 promoter-driven luciferase inhibitors, primary screen, cell-based, HeLa, luciferase luminescence; HeLa PEG-Prom luciferase reporter, overnight; inhibition, % at 20 µM; 360,000 compounds, 1.7% hits; AID 588405, 2011;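 active = inhibition of at least 50% at 20 µM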
MITF TRPM1 inh: inhibitors of MITF-dependent TRPM1 promoter reporter, primary screen, cell-based, SK-MEL-5, single point, luciferase; AID 488899, 2010; 330,000 compounds, 0.83% hits; inhibition, % at 12.5 µM; SK-MEL-5 TRPM1 promoter luciferase, 24 h;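 active = mean inhibition across replicates of 60% or more, whatever share of single replicates reaches that level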
LMP1 NFkB inh: EBV LMP1-driven NF-kappaB luciferase reporter inhibitors, primary screen, cell-based, luminescence, single point; LMP1-induced NF-kappaB luciferase reporter cells; inhibition, % at 12.5 µM; 350,000 compounds, 0.69% hits; in the data active = inhibition above about 41%;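 note: 0% = neutral control wells and 100% = reference inhibitor control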
TWEAK Fn14 block: inhibitors of TWEAK-Fn14 signaling, primary screen, luciferase reporter cells, uHTS. inhibition, % at 10 µM. 360,000 compounds, 2% hits. TWEAK-stimulated Fn14 reporter cells, luciferase luminescence, 8 h; in the data active = inhibition above about 50%
Starred values were filed as active, the others as inactive; nt = not tested or not shown.

SMILES	Shn3 3UTR inh	TROY signal inh	Peg3 prom inh	MITF TRPM1 inh	LMP1 NFkB inh	TWEAK Fn14 block
CCOc1ccc2nc(N(CCCN(C)C)C(=O)c3ccc(S(=O)(=O)N4CCCC4)cc3)sc2c1	-14	24	-27	-9	11	14
O=c1cc(Cn2ccnc2)c2cc(O)ccc2o1	-3	-20	6	-1	-8	13
Cc1nc2c(c(C)nn2-c2ccccc2)c(C)c1CCC(=O)Nc1ccc(CN2CCCC2)cc1	12	2	55*	-6	7	-31
CC1=C(C(=O)Nc2ccccc2)C(c2ccc(C)o2)n2ncnc2N1 (stereo not drawn)	-23	nt	13	6	-4	83*
Cc1nc(S/C(=C\c2ccc(OCc3ccccc3Cl)cc2)C(=O)O)n[nH]1	5	nt	-12	20	-5	83*
COc1ccccc1-c1c(C)nn2c(-c3ccccc3)cc(C)nc12	13	29	20	9	2	26
COc1cc2nc(SCc3ccc(C(F)(F)F)cc3)n(Cc3cccs3)c(=N)c2cc1OC	6	-1	25	-2	0	17
Cc1cc(C(=O)CSc2nnc(-c3ccc4c(c3)OCO4)o2)c(C)n1-c1ccc(F)cc1	18	13	-2	6	5	65*
FC(F)(F)c1cc(-c2ccccc2)nc(N2CCCCCC2)n1	-3	-12	12	3	-5	8
COc1ccc(-c2csc(NC(C)=O)n2)cc1OC	6	-7	-15	-22	-7	-21
O=C(OCc1nnc(-c2ccc(Cl)cc2)o1)C12CC3CC(CC(O)(C3)C1)C2	-57	67*	-222	-36	-11	48
CCOc1ccc(NC(=O)c2ccncc2)cc1	-15	-1	-50	-6	-9	9
CC(O)(c1cccc(F)c1)c1nc(-c2ccc(S(C)(=O)=O)cc2)cs1 (stereo not drawn)	9	19	8	nt	nt	4
COCCCNC(=O)CN1C(=O)COc2ccc(S(=O)(=O)N3CCOCC3)cc21	0	1	-1	3	57*	-14
Cn1c(=O)[nH]c(=O)c2c1nc([N+](=O)[O-])n2Cc1ccccc1	98*	16	117*	93*	95*	73*
CCCCNc1c(-c2cccc(-c3ccc(OC)cc3)c2)nc2ccc(C)cn12	81	32	69*	-3	7	0
Cc1ccccc1-c1nc(CN2CCC(C(=O)NC3CCCCC3)CC2)c(C)o1	7	3	-18	5	11	-7
Cc1cccnc1NC(=O)CCc1nnc2ccc(N3CCC4(CC3)OCCO4)nn12	12	-7	4	-3	0	-5
CC(C)Oc1ccc(C(=O)OCC(=O)NC2CCCCCC2)cc1	11	3	-12	-7	3	0
COc1cc(NC(=S)NCCC(c2ccccc2)c2ccccc2)c(OC)cc1Cl	2	53*	53*	-11	-7	30
Cc1ccccc1NS(=O)(=O)c1cc(C(=O)Nc2cccc([N+](=O)[O-])c2)ccc1C	23	59*	35	-4	-5	67*
COc1ccc(C[C@@H]2CN3C(=NC[C@@H]3Cc3ccc(O)cc3)N2C[C@H](C)NC(=O)CCC2CCCCC2)cc1	-6	1	68*	-17	-3	-7
CCOC(=O)c1sc(=NC(=O)c2ccc(Cl)s2)n(C)c1C	-37	54*	-227	-47	-19	40
CN1CCN(c2ccc(NC(=O)c3ccc4ccccc4c3)cc2)CC1	1	65*	-90	12	14	78*

Screening results as filed in PubChem BioAssay.
